Bioassay records (PubChem BioAssay)
This is a sample that favours compounds with a hit; in the whole collection about 2.1% have one here.
GSH fluor – compound fluorescence on glutathione beads, profiling panel, artefact control, biophysical, 488/530 nm, flow cytometry; fluorescence (KMESF) at 10 µM; GSH beads flow cytometry, compound fluorescence 488/530 nm; hits give high values; AID 1776, 2009; 190,000 tested, 0.25% active; in the data active = fluorescence above about 89;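 also: glutathione beads carrying GST-tagged Bcl family fusion proteins plus one bare bead set; values are compound well signal with DMSO vehicle wells as background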
HMGR II inh – inhibitors of E. faecalis class II HMGR, primary screen, biochemical, Enterococcus faecalis; inhibition, % at 10 µM; purified E. faecalis HMGR, NADPH absorbance 340 nm kinetic; 190,000 tested, 0.41% active; AID 1066, 2008;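 active = inhibition above a set limit, the median over all tested compounds plus 3 SD, cut at about 9.5% in these data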;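 also: enzyme runs in reverse so mevalonate oxidation gives rising NADPH absorbance; 0% = complete reaction with DMSO and 100% = background rate lacking mevalonate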
EP2 modulator – EP2 receptor modulators, cAMP readout, primary screen, cell-based, HTRF cAMP, PGE2 stimulation; AID 940, 2007; Prostaglandin E2 receptor EP2 subtype (Homo sapiens), P43116; EP2-expressing cells, cAMP HTRF FRET, PGE2 co-stimulation; induction, % at 25 µM; 260,000 tested, 0.83% active;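 active = compounds whose cAMP rise, as percent of the full-agonist control response, exceeds 60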;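 also: rat C6 glioma line stably carrying human EP2 under a CMV promoter; the protocol text gives 20 µM as final concentration; 100% = response of wells given 1 µM PGE2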
Target sequence (P43116 whole entry, looked up): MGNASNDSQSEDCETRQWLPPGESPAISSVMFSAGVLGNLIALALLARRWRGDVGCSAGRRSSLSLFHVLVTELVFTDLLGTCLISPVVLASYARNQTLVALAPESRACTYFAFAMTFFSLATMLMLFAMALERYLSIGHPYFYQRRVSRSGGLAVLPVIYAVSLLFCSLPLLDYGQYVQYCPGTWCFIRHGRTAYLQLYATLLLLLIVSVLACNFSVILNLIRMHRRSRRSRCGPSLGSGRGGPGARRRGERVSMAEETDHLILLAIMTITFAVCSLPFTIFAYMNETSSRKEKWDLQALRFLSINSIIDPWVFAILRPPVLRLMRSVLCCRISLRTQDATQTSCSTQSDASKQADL
Avidin bead fluor – green autofluorescence of compounds with avidin beads – biophysical, 488/530 nm, flow cytometry, artefact control, profiling panel; compound fluorescence 488/530 nm; hits give high values; fluorescence (KMESF) at 10 µM; 220,000 tested, 0.38% active; in the data active = fluorescence above about 47
PGE2 EP2 inh – human EP2 receptor antagonists, primary screen, TR-FRET cAMP, C6 glioma cells; Prostaglandin E2 receptor EP2 subtype (Homo sapiens), P43116; C6 glioma cells expressing human EP2; cells stimulated with saturating PGE2; inhibition, % at 25 µM; 260,000 tested, 0.52% active; AID 1422, 2008;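 active = percent inhibition above 40 after rounding to a whole number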;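 also: rat C6 glioma host cells with rolipram phosphodiesterase inhibitor present; the protocol text gives 20 µM as final concentration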
Active calls of the source: *; · = no result given; ! = not confirmed by another sample.

SMILES	GSH fluor	HMGR II inh	EP2 modulator	Avidin bead fluor	PGE2 EP2 inh
CCc1cc2ccccc2nc1SCC(=O)NCCc1ccc(OC)c(OC)c1	·	·	61*	·	15
C(=C\c1ccccc1)/CNCC1CCCO1 (stereo unspecified)	22	11*	29	4	3
Cc1c(Cl)c([N+](=O)[O-])nn1CC(=O)NC(C)COc1ccccc1 (stereo unspecified)	·	·	-35	·	4
Cn1nnc(NC(=O)CSc2ccc(Cl)cc2)n1	25	3	23	48*	24
COc1cccc(CC2(CO)CCCN(Cc3ccc(-c4ccco4)cc3)C2)c1 (stereo unspecified)	10	-5	-36	7	3
Cc1cc(C(=O)CN2CCCCC2)c(C)n1-c1ccc(F)cc1	19	-3	-1	10	7
COc1ccc(Cc2ccc3[nH]c(=O)cc(C)c3c2)cc1S(=O)(=O)O	·	·	20	·	40*
Cc1nn(CC#N)c(=O)n1-c1ccc(Cl)cc1	18	-3	21	9	4
CC1Cc2ccccc2N1C(=O)CCS(=O)(=O)c1cccs1 (stereo unspecified)	150*	-3	15	125*	1
CC(=O)NC1C(=O)N=C(C)N1c1ccccc1 (stereo unspecified)	·	·	-12	·	10
CC(=O)Nc1cccc(OCC(=O)Nc2ccccc2)c1	37	1	-11	20	·
O=C(NCc1cccnc1)C(=O)NCC1OCCN1S(=O)(=O)c1ccccc1 (stereo unspecified)	16	1	7	2	12
CCCn1c(=O)c(C(=O)NCCCl)c(O)c2ccccc21	·	·	37	·	8
CCOC(=O)Cc1csc(NC(=O)NC2(C(F)(F)F)Oc3ccc(Cl)cc3O2)n1 (stereo unspecified)	251*	-2	-1	6	9
CC(=O)NC1=NN(C(C)=O)C2(S1)C(=O)N(Cc1ccccc1)c1ccc(C)cc12 (stereo unspecified)	·	·	-31	·	10
O=c1ncc(/C=C/c2ccc(-c3cccc(Cl)c3)o2)c(C(F)(F)F)[nH]1	·	·	49	·	13
CCn1c(C)cc2c(c1=O)C(c1ccc3c(c1)OCO3)C(C#N)=C(N)O2 (stereo unspecified)	17	-5	14	63*	4
COc1cc(CN2C[C@@H]3CCCN3C[C@@H]2Cc2ccccc2)cc(OC)c1O	·	·	-10	·	10
CCC(=O)Nc1cc(NC(=O)CSc2nc(C)nc3sc4c(c23)CCC(C)C4)ccc1C (stereo unspecified)	·	·	-8	·	11
CCOC(=O)CSc1nc(CC)nc2sc(C)c(C)c12	·	·	17	·	8
Cc1ccc(C)c(N(CC(=O)NCc2ccc3c(c2)OCO3)S(C)(=O)=O)c1	·	·	16	·	12
COc1ccc(OC)c(C(c2nnnn2C2CCCC2)N2CCN(c3ccccc3F)CC2)c1 (stereo unspecified)	27	-5	66*!	13	5
S=c1[nH]nc(-c2cccc(Br)c2)o1	14	-2	28	9	53*
Nc1nc2c(s1)CCc1c-2cnn1-c1ccccc1	10	3	-23	23	40*
Cc1ccc(C(=O)Oc2oc(-c3ccccc3)nc2C=Nc2ccc(N(C)C)cc2)cc1	16	-6	47	17	42*
SMILES	GSH fluor	HMGR II inh	EP2 modulator	Avidin bead fluor	PGE2 EP2 inh
CSc1nc2ccc(NS(=O)(=O)c3ccc4c(c3)OCCO4)cc2s1	262*	-6	-47	4	10
Cc1nn(CC(=O)NC(C)c2ccccn2)c(=O)c2cc3sccc3n12 (stereo unspecified)	·	·	11	·	·
O=C(C1CCN(S(=O)(=O)N2CCC3(CC2)OCCO3)CC1)N1CCC(Cc2ccccc2)CC1	28	0	-42	233*	10
Cc1cc(C)c(C(=O)/C=C/c2ccc(C(C)C)cc2)c(=O)[nH]1	33	0	3	15	83*
COc1ccc(/C=N/Nc2nc(N3CCCC3)nc(N3CCCC3)n2)cc1	7	1	-25	9	5
Cc1cc(-c2cnc(C)nc2C2CCN(C(=O)c3ccc4ncccc4c3)CC2)on1	·	·	-3	·	·
CCc1cc(NC2CC2)n2nc3nc(C)cc(C)c3c2n1	·	·	45	·	·
S=c1[nH]nc(C2CC2)n1Cc1ccccc1	13	-12	22	10	3
